# Assay results reported in PubChem BioAssay AID624481 (The Scripps Research Institute Molecular Screening Center, 2012).
# The source made the active and inactive calls. Cut-off read from the data, not from the text of the source: active = inhibition above about 50%; inactive = the rest.
# Target: Prolyl endopeptidase-like (Mus musculus) (UniProt Q8C167)
# Experiment: purified PREPL inhibitors, PREPL inhibitor project, biochemical, gel-based competitive ABPP, fluorescence, HTS hits (AID 624481)
# Conditions: at 20 µM, active compounds read high
# Sequence of Prolyl endopeptidase-like (Mus musculus) (Q8C167 whole entry, looked up): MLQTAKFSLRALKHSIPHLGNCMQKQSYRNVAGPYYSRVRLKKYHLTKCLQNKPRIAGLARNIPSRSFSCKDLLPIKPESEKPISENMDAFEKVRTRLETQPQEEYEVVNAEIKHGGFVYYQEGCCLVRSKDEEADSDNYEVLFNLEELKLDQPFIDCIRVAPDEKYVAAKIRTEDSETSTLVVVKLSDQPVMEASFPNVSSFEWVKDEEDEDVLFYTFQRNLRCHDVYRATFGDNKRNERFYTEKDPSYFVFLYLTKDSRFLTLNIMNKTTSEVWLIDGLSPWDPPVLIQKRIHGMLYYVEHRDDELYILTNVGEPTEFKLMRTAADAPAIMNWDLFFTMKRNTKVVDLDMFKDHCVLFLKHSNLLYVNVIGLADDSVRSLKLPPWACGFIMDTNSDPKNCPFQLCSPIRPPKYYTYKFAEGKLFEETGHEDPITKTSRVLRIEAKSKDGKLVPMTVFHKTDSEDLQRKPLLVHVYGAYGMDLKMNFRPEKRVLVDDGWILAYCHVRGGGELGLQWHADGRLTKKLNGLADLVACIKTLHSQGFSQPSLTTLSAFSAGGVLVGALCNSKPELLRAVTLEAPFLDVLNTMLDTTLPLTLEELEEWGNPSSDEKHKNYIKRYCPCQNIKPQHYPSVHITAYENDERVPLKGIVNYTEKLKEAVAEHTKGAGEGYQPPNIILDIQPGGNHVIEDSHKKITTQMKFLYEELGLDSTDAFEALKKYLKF
row,Structure (SMILES),inhibition
1,COc1ccc(CCNC(=O)c2cc3c(=O)n4cccc(C)c4nc3n(CCCN3CCOCC3)c2=N)cc1,-87% (inactive)
2,O=C(CN1CCN(c2ccc(O)cc2)CC1)Nc1cc([N+](=O)[O-])ccc1Cl,-53% (inactive)
3,O=C(C1=C[C@@H](c2ccc(Br)cc2)C[C@@H](OCc2ccc(CO)cc2)O1)N1CCN(Cc2ccccc2)CC1,-99% (inactive)
4,CC(=O)N1CCN(c2ccc(OC[C@H]3CO[C@](Cn4ccnc4)(c4ccc(Cl)cc4Cl)O3)cc2)CC1,-188% (inactive)
5,CNC(=S)N1N=C(c2ccc(OC)cc2)CC1c1ccc(N(C)C)cc1 (configuration not stated),-55% (inactive)
6,CN(CC(=O)Nc1ccc(Cl)cc1)C(=O)c1cccc(S(=O)(=O)N2CCN(Cc3ccccc3)CC2)c1,1% (inactive)
7,COc1cccc(N=Nc2c(N)[nH]n3c(=O)c4c(nc23)CCCC4)c1,93% (active)
8,Cc1ccsc1C=NN=C1C(=O)Nc2ccccc21,-90% (inactive)
9,Cc1ccc2c(CC(=O)Nc3ccc(N4CCN(C)CC4)cc3C)coc2c1,-3% (inactive)
10,CN(C)c1ccc(C(O)P(=O)(OCc2ccccc2)c2ccc(N(C)C)cc2)cc1 (configuration not stated),-57% (inactive)
11,CCN1CCN(c2ccc(NC(=O)COc3ccc(Cl)cc3C)cc2)CC1,-7% (inactive)
12,C#CCOCCOCCOCCNc1nc(N2CCN(C(=O)CCCCCCCCCCNC(=O)[C@H](CCCCN)n3cc(CCO)nn3)CC2)nc(N2CCN(C(=O)CCCCCCCCCCNC(=O)[C@H](CCCCN)n3cc(C[C@@H](C)CC)nn3)CC2)n1,-141% (inactive)
13,COc1ccc(N2CCN(c3nc4c(c(=O)n(C)c(=O)n4C)n3Cc3ccccc3)CC2)cc1,-47% (inactive)
14,CN(C)c1ccc(C(CNC(=O)c2ccccc2F)c2c[nH]c3ccccc23)cc1 (configuration not stated),-10% (inactive)
15,CC(=O)N1CCN(c2ccc(NCc3ccc(-c4cccc(Cl)c4)o3)cc2)CC1,39% (inactive)
16,Oc1ccccc1-[n+]1c(-c2ccccc2)cc(-c2ccccc2)cc1-c1ccccc1,-30% (inactive)
17,CC[C@@H](C)[C@@H]1CN([C@@H](CN2CCC[C@H]2CN2C(N)=NC[C@H]2C(C)C)C(C)C)C(=N)N1CCc1ccc(Cl)c(Cl)c1,-64% (inactive)
18,O=C(C1=C[C@@H](c2ccc(C(F)(F)F)cc2)C[C@@H](OCc2ccc(CO)cc2)O1)N1CCN(Cc2ccccc2)CC1,-76% (inactive)
19,CN(C)c1ccc(C(CNC(=O)c2ccc(-c3ccccc3)cc2)N2CCOCC2)cc1 (configuration not stated),-7% (inactive)

row,Structure (SMILES),inhibition
1,CCN1C(=O)CC(c2ccccc2)N(C2CCCC2)c2nc(Nc3ccc(C(=O)NC4CCN(C)CC4)cc3OC)ncc21 (configuration not stated),-25% (inactive)
2,Cc1cccc(OCC(=O)Nc2ccc(N3CCN(C(=O)c4ccco4)CC3)cc2)c1,-15% (inactive)
3,O=c1[nH]c2ccc(NCc3ccccc3OCc3ccc(Cl)cc3)cc2[nH]1,-43% (inactive)
4,CCOc1ccc(Nc2nc(NCC3CCCO3)c3ccccc3n2)cc1 (configuration not stated),12% (inactive)
5,CN(C)c1ccc(NC(=O)c2ccc(Cn3cc([N+](=O)[O-])cn3)cc2)cc1,-9% (inactive)
6,C#CCOCCOCCOCCNc1nc(N2CCN(C(=O)[C@H](CCCCN)n3cc([C@@H](N)C(C)CC)nn3)CC2)nc(N2CCN(C(=O)[C@H](Cc3cc4ccccc4[nH]3)n3cc([C@@H](N)C(C)CC)nn3)CC2)n1 (some centres not stated),-33% (inactive)
7,COc1ccc(NCc2nn(CC(=O)c3ccc(Br)cc3)c3[n+]2CCCCC3)cc1,-48% (inactive)
8,COc1ccc(NC(=O)Nc2cccc3c2O[C@@H](CN(C)CC2CCCCC2)[C@@H](C)CN([C@H](C)CO)C3=O)cc1,-79% (inactive)
9,CCCCC(CC)C(=O)Nc1cc(C(=O)NCCC)ccc1N1CCC2(CC1)CC(c1ccccc1)=NO2 (configuration not stated),-141% (inactive)
10,CC(=O)Nc1ccc(C(=O)Cn2c3[n+](c4c(F)c(F)ccc42)CCCCC3)cc1,-42% (inactive)
11,Cc1ccccc1-c1ccc(Nc2ccc(N3CCOCC3)cc2)nn1,12% (inactive)
12,CN1CCN(CCCN2c3ccccc3Sc3ccc(Cl)cc32)CC1,-90% (inactive)
13,COc1cc2[nH]c3c(N4CCN(c5ccccn5)CC4)ncnc3c2cc1OC,1% (inactive)
14,COc1ccc2nc(C)cc(NN=Cc3cccc(OC)c3O)c2c1,-23% (inactive)
15,c1cncc(N=c2scc(-c3cccc4ccccc34)n2CCCn2ccnc2)c1,-95% (inactive)
16,O=C(C1=C[C@@H](c2ccccc2)C[C@@H](OCc2ccc(CO)cc2)O1)N1CCN(Cc2ccc3c(c2)OCO3)CC1,-73% (inactive)
17,Cc1ccc(S(=O)(=O)Nc2ccc3c(c2)CC(=O)N([C@H](C)CO)C[C@H](C)[C@H](CN(C)Cc2ccc4c(c2)OCO4)O3)cc1,9% (inactive)
18,CC(=O)N1CCN(c2ccc(NC(=O)COc3ccc(Cl)cc3Cl)cc2)CC1,-20% (inactive)
